Giardia killer: Giardia lamblia killing. Giardia lamblia trophozoite viability. 340,000 tested, 0.15% active. AID 540267. activity change, % at 7.66 µM, hits read low; in the data active = activity change below about -80%; inconclusive = between about -30% and that limit;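 also: parasites exposed to compound for two days anaerobically before the ATP read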
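Anaerobic 48 hrs incubation at 37 deg C of 100 trophozoites/well with test compounds; ATPLite 1-Step luminescence, 15-30 min RT, reports cellular ATP as viability.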
RORg inh: inhibitors of mouse ROR gamma transcriptional activity | Drosophila S2 Gal4-RORgamma UAS-luciferase reporter, 20 h | 310,000 tested, 5.4% active | AID 2551 | Potency, µM (series often up to 53.6 µM), hits mostly inhibitors | P51450; also: nearly all actives have a fitted effect of over 60% in size
Target sequence (P51450 whole entry, looked up, the tested form may be a part): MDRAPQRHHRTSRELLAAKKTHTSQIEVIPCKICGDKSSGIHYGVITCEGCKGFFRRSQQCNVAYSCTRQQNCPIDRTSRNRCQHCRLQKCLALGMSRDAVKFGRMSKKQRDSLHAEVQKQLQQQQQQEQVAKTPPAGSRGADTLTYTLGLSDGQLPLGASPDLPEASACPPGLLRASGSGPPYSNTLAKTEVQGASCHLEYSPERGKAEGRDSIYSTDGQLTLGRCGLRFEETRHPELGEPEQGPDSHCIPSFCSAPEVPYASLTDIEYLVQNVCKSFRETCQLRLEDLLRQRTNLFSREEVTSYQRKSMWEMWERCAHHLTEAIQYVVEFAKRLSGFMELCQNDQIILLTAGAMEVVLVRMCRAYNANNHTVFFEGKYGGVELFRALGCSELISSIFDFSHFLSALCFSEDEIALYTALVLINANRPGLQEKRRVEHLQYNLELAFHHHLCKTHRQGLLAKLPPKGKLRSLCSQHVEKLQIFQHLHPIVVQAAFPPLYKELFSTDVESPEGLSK
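Drosophila Schneider cells stably carrying a metallothionein-driven Gal4 DBD–ROR gamma fusion and a UAS-Photinus luciferase reporter were exposed to compound for 1 hr, then induced with copper sulfate (700 uM final) for 20 hr at ambient temperature before luminescence reading.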
ELG1 DNA repair: inhibitors of ELG1-dependent DNA repair in HEK293T cells; HEK293T ELG1-luciferase reporter, luminescence, 16 h; DNA damage induced by 5-fluorouridine; Potency, µM (titrated, usually from 46.1 µM), actives largely listed as inhibitors; 330,000 tested, 2.3% active; AID 504467; also: nearly all actives have a fitted effect of over 55% in size
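Step one: seed 2,000 cells per well. Step two: pin-transfer compound or DMSO alongside 5-fluorouridine. Step three: incubate 16 hr, 37 °C, 5% CO2. Step four: add ONE-Glo, wait 30 min, read luminescence.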
BRCA1 expr up: BRCA1 expression activation | Potency, µM (titrated, usually from 46.1 µM), actives largely listed as activators | MCF7-BRCA1-FFLuc reporter, luminescence, 48 h; response scale: scaled: vehicle 0%, 10 µM genistein 100% | AID 624202 | 380,000 tested, 1.1% active; also: nearly all actives have a fitted effect of over 80% in size
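Cells: MCF7-BRCA1-FFLuc, 2000/well. Exposure: 48 h, 37 °C, 5% CO2. Read: luminescence, 15 min post-substrate. Controls: genistein 10 microM (maximal activation), DMSO (neutral).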
Gal4-VP16 FLuc: inhibits Gal4-VP16 luciferase reporter, ROR gamma counter-screen; Drosophila S2 Gal4-VP16 UAS-luciferase, luminescence, 20 h; Potency, µM (highest dose often 53.6 µM), most hits filed as inhibitors; 310,000 tested, 3.5% active; AID 2546;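 also: Gal4-VP16 expression switched on by copper sulfate through the metallothionein promoter; nearly all actives have a fitted effect of over 50% in size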
p53 reactivation: re-activators of mutant p53; 320,000 tested, 0.063% active; H1299 p53-A138V BP100-luciferase reporter, luminescence, 24 h; Potency, µM (doses to about 92.2 µM), hits mostly activators; AID 504706; also: nearly all actives have a fitted effect of over 45% in size
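H1299 (p53-null), stable ts p53-A138V + BP100-Luc; 1000 cells/well, Opti-MEM/10% FBS; cpd 4 pt, 1:5; 24 h, 37 deg C, 5% CO2; detection reagent 10 min RT; luminescence.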
Each line names hits and unclear results; the compound was inactive in the other large screens; ! = not active in a repeat. Only some compounds are listed: those with a hit (about 7.6% of all), similar ones and a draw of the others. Unless noted, calls follow the shape of the dose curve; as a rule, active = well fitted curve in the direction sought with a large enough effect; inconclusive = small, poorly fitted or top-dose-only effect, or another doubt; inactive = no such curve, though single readings can be large; an effect the other way counts as inactive or inconclusive.

COc1ccc(C2CC(c3ccccc3)=NN2C(=O)COC(=O)c2ccc(S(C)(=O)=O)cc2)cc1 (centres undefined)	ELG1 DNA repair inconclusive (no result: RORg inh, Gal4-VP16 FLuc)
O=C(N/N=C/c1cc2c(cc1Cl)OCO2)c1ccc2c(c1)OCCO2	ELG1 DNA repair inconclusive
NC(=S)NN=C1C2CC3CC(C2)CC1C3	RORg inh 2µM, Gal4-VP16 FLuc inconclusive
CCOCCCn1c(=S)[nH]c2cc(C(=O)N3CCC(C(N)=O)(N4CCCCC4)CC3)ccc2c1=O	none
CCN(CC(=O)Nc1ccc2c(c1)CCC2)Cc1nc2ccccc2c(=O)[nH]1	RORg inh 5.01µM, ELG1 DNA repair inconclusive
CCOC(=O)COn1c(-c2cccc(Cl)c2)nc2ccc([N+](=O)[O-])cc21	BRCA1 expr up 7.08µM, p53 reactivation inconclusive
Cc1cc(C)c(S(=O)(=O)/N=C2\C=C(NS(=O)(=O)c3ccccc3)C(=O)c3ccccc32)c(C)c1	none
COc1ccc(OCC(=O)Nc2ccc(N3CCOCC3)c(Cl)c2)cc1	ELG1 DNA repair inconclusive
Cc1cc(C)c(C)c(/C=C(/C#N)C(N)=S)c1C	RORg inh 6.3µM, Gal4-VP16 FLuc 16µM
COc1cccc(CCc2nnc(CCC(=O)NC(C)Cc3cccs3)o2)c1 (centres undefined)	none
Cc1ccc(OCC(=O)NNC(=O)CSc2ncc(C#N)c(N)n2)cc1	RORg inh 0.71µM, Gal4-VP16 FLuc inconclusive
COc1cc(/C=C2\SC(=O)N(CCNC(=O)c3c(C)noc3C)C2=O)cc(OC)c1OC	ELG1 DNA repair 18µM (no result: RORg inh, Gal4-VP16 FLuc)
CCOc1ccc(Nc2nc(N)nc(CSC(=S)N3CCN(c4ccccc4)CC3)n2)cc1	ELG1 DNA repair 10.3µM
COc1cc(C(=S)N2CCCC2)cc(OC)c1OS(=O)(=O)c1ccc(NC(C)=O)cc1	none
COc1ccc(C(=O)Nc2ccccc2C(=O)Nc2ccccc2C(=O)O)cc1	Giardia killer inconclusive, BRCA1 expr up inconclusive
O=C(O)c1cc(O)c2c(c1)C(=O)c1cc(O)cc(O)c1C2=O	RORg inh 6.3µM!, Gal4-VP16 FLuc inconclusive
Cc1ccc2nc(N(CCCN(C)C)C(=O)c3ccc(S(=O)(=O)N4CCCCCC4)cc3)sc2c1	RORg inh 11.2µM, ELG1 DNA repair inconclusive, Gal4-VP16 FLuc inconclusive
O=C1C2=CC[C@H]3C(=O)N(c4cccc(Oc5ccccc5)c4)C(=O)[C@@H]3[C@@H]2[C@H](O)[C@@H]2O[C@H]12	RORg inh 2.2µM, Gal4-VP16 FLuc inconclusive (no result: Giardia killer, ELG1 DNA repair, BRCA1 expr up, p53 reactivation)
O=C(O)C1CC=CC2CCN(C3CC3)C(=O)C21 (centres undefined)	none (no result: ELG1 DNA repair, BRCA1 expr up, p53 reactivation)
COc1ccc(C(=O)NC(=S)NNC(=O)Cc2cccs2)cc1	RORg inh 6.3µM, Gal4-VP16 FLuc inconclusive, p53 reactivation inconclusive
COc1cccc(CN(C)C(=O)c2cc(COc3c(F)cccc3F)on2)c1	none
S=c1[nH]nc(Nc2ccccc2Cl)s1	RORg inh 7.94µM, ELG1 DNA repair inconclusive
COc1cc2cc(C(N)=O)c(N)nc2cc1OC	none
CC1CC(C)(C)NC(=S)N1CC(=O)NCc1ccc(Cl)cc1 (centres undefined)	RORg inh 11µM, Gal4-VP16 FLuc inconclusive
Cc1ccc(Nc2cc(C)c(O)c(C)c2)cc1	RORg inh 8.91µM, ELG1 DNA repair inconclusive, Gal4-VP16 FLuc inconclusive
COc1ccc(CNC(=S)N/N=C(\C)c2ccc(OC)cc2)cc1	RORg inh 6.31µM, Gal4-VP16 FLuc 5.01µM
O=C(c1ccc(CSc2nc3ccncc3[nH]2)cc1)N1CCCCCC1	Giardia killer inconclusive, ELG1 DNA repair inconclusive, Gal4-VP16 FLuc inconclusive, p53 reactivation inconclusive
COc1ccccc1C(=O)/C=C/c1ccc(N2CCCCC2)c([N+](=O)[O-])c1	Giardia killer inconclusive, RORg inh 5.62µM, ELG1 DNA repair inconclusive, Gal4-VP16 FLuc 6.31µM, p53 reactivation inconclusive
CCN1CCN(CCOc2ccccc2OCc2ccccc2)CC1	none
O=C(/C=C/c1ccco1)NCC1OCCc2ccccc21 (centres undefined)	none

Screening data deposited in PubChem BioAssay by National Center for Advancing Translational Sciences (NCATS).
